# Measurements from PubChem BioAssay AID588335 (The Scripps Research Institute Molecular Screening Center, 2011).
# Screen size: about 360,000 compounds; about 4,500 (1.2%) were called active. Shown is part of a subset that was picked to be rich in actives. Unmarked numbers belong to inactive results. Rule as the data show it: active = inhibition above about 30%; inactive = the rest.
# Assay: inhibition of GDH and TPI enzymes – biochemical, absorbance, full deck, artefact control for M. tuberculosis FBA inhibitor project, primary screen (AID 588335);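 also: 0% = DMSO wells and 100% = wells lacking the enzyme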
# Conditions: GDH-TPI coupled enzyme counterscreen, NADH absorbance; at 4.8 µM; hits give high values
row,SMILES,inhibition
1,CNC(=O)c1csc(Cc2c(Cl)sc3ccc(Cl)cc23)n1,-5.66%
2,O=C(COC(=O)COc1cc(Cl)c(Cl)cc1Cl)NC1CC1,7.02%
3,Cc1cc(=O)[nH]c(N/N=C/c2ccc3c(c2)OCCO3)n1,46.9% (active)
4,O=C(CNC(=O)C(c1ccccc1)c1ccccc1)N/N=C\c1ccc2c(c1)OCO2,6.25%
5,N#CCCCn1c(O)c(N=NC(=O)C(O)c2ccccc2)c2ccccc21 (stereo not given),42% (active)
6,CN(C)S(=O)(=O)c1cccc(NC(=O)COC(=O)c2cc(=O)[nH]c(=O)[nH]2)c1,-1.24%
7,CCCCC1S/C(=N/N=C/c2cccs2)NC1=O (stereo not given),23.8%
8,COc1ccccc1C(=O)N/C(=C/c1ccco1)C(=O)Nc1ccc(C(=O)O)cc1,1.49%
9,CCCn1c(C(=O)c2ccccc2OC)nc2ccccc21,8.57%
10,CCOC(=O)c1sc(NC(=O)CSc2n[nH]c(CC)n2)nc1C,-0.63%
11,O=C(CCNC(=O)c1ccccc1Cl)NN=Cc1ccco1,10.8%
12,CN(C(=O)CC(NC(=O)c1ccccc1)(c1ccccc1)c1ccccc1)c1ccccc1,-10.6%
13,O=C(NCc1cccs1)c1ccc2c(c1)ncn2C1CCCC1,-1.75%
14,CCOC(=O)c1cc2cc3ccccc3cc2oc1=O,38.1% (active)
15,COc1ccc(/C=C2\SC(=O)N(CCC(=O)NCCCn3ccnc3)C2=O)cc1,43.6% (active)
16,Cc1c(C(=O)OC(C)C)sc(NC(=O)c2cccnc2)c1C#N,20.9%
17,COCOc1cc(O)c(C(=O)/C=C/c2ccc(OCOC)c(OCOC)c2)c(OCOC)c1,6.25%
18,Cc1cc2nc(-c3ccc(NC(=O)c4cccnc4)cc3)oc2cc1C,34.4% (active)
19,Cn1c(SCC(=O)N2CCOCC2)nnc1-c1ccc(NC(=O)c2ccccc2F)cc1,0%
20,Cn1c(=O)cc(OCC(=O)N2CCN(c3ccccc3F)CC2)c2ccccc21,2.59%
21,NC(=S)c1ccc(C(N)=S)o1,33.3% (active)
22,CCOC(=O)c1cc(C)nc(S(C)(=O)=O)c1C#N,-4.82%
23,CCOc1ccc(/C=N\NC(=O)c2c(C)nc3cc(C)ccn23)cc1,21.5%
24,COc1ccc(C2=NS(=O)(=O)N(C)C(C(=O)NC(C)c3ccccc3)=C2)cc1 (stereo not given),23.1%

row,SMILES,inhibition
1,CCOc1ccc(NC(=O)CN(C)CC(=O)NC(C)c2ccccc2)cc1OCC (stereo not given),11%
2,CC(C)CC1(C(=O)NCc2ccccn2)C=CCN1C(=O)c1ccccc1 (stereo not given),1.72%
3,CC(Oc1ccc2c(-c3ccccc3)cc(=O)oc2c1)C(=O)NC(Cc1c[nH]c2ccccc12)C(=O)O (stereo not given),15.9%
4,CN(C)c1ccc(NC(=O)CN2C3CCCC2CC(NC(=O)c2ccccc2)C3)cc1 (stereo not given),-4.43%
5,O=C1c2cccc3cccc(c23)C(=O)N1c1cccc(O)c1,24.8%
6,CCC1Sc2ccc(S(=O)(=O)CCC(=O)NCc3cccs3)cc2NC1=O (stereo not given),10%
7,CCOC(=O)c1cccnc1NC(=O)c1ccncc1,-7.37%
8,C/C(=N/NC(=S)Nc1ccccc1)c1ccc2c(c1)OCO2,12.9%
9,COC(=O)Cn1c(=NC(=O)CSCC(=O)Nc2cc(C)on2)sc2ccccc21,3.99%
10,CCOC(=O)C(C)n1cnc2c(nnn2-c2cccc(OC)c2)c1=O (stereo not given),-6.44%
11,Cc1cc(OCCCC(=O)NCCN2C(=O)S/C(=C\c3cccnc3)C2=O)ccc1Cl,11.2%
12,Cn1c(=O)n(C)c2cc(/C=N/NC(=O)c3cccc(Br)c3)ccc21,31.9% (active)
13,CCC(=O)Oc1cccc(C(=O)Nc2ccc(-c3nnc(-c4ccco4)o3)cc2)c1,35.6% (active)
14,COc1ccc2c3c(c(=O)oc2c1OCC(=O)C(C)(C)C)CCCC3,-0.64%
15,Cc1c(-c2nn(C)c(=O)c3ccccc23)oc2ccc(F)cc2c1=O,18%
16,O=C(CC1SC(N2CCOCC2)=NC1=O)Nc1ccccc1F (stereo not given),10.5%
17,Oc1oc(-c2ccccc2Br)nc1/C=N/c1ccccn1,15.5%
18,CCOc1nc(OCC)nc(-n2cc(-c3ccccc3)nn2)n1,-5.88%
19,CCc1nnc(NS(=O)(=O)c2ccc(NC(=O)c3cccc(OC(F)(F)C(F)F)c3)cc2)s1,-13%
20,COc1ccc(-c2cc(=O)oc3cc(OCC(=O)N[C@@H](Cc4c[nH]c5ccccc45)C(=O)O)ccc23)cc1,32.4% (active)
21,OCC(O)C1OCOC(C(O)CO)C1O (stereo not given),3.51%
22,COc1cc(C(=O)N2CCN(S(=O)(=O)c3ccc(C(C)C)cc3)CC2)ccc1OCC(=O)N1CCOCC1,-5.56%
23,O=C(COC(=O)/C=C/c1cn(-c2ccccc2)nc1-c1cccnc1)Nc1ccc(Cl)cc1Cl,-1.11%
24,Fc1ccccc1/C=N/Nc1cc(N2CCCCC2)ncn1,18.5%

row,SMILES,inhibition
1,COc1cc(OC)cc(-c2c(-c3ccc(F)cc3)c3cc(-c4ccc5cc[nH]c5c4)ccc3n2C)c1,43.2% (active)
2,O=C(Nc1cc(C(F)(F)F)ccc1Cl)c1cc2nc3c(c(C(F)(F)F)n2n1)CCCC3,-11.5%
3,CCCC(CCC(=O)OC)(C(=O)OCC)c1csc(N)n1 (stereo not given),13%
4,Cc1ccc(/C=N/NC(=S)Nc2cccc(S(=O)(=O)N(C)C)c2)o1,55.8% (active)
5,O=C(C[C@H]1C[C@H]2c3cc(NS(=O)(=O)c4ccc(F)cc4)ccc3O[C@H]2[C@H](CO)O1)NCc1cc(F)ccc1F,-2.37%
6,Cc1cccc(C(C)C)c1NC(=O)COC(=O)C1CC(=O)N(Cc2ccccc2)C1 (stereo not given),-2.1%
7,CC1(C)CC(N2CCN(C(c3ccccc3)c3ccccc3)CC2)=CC(=[N+]2CCCCC2)C1,42% (active)
8,CC(=O)Nc1cccc(C(=O)OCN2C(=O)c3ccccc3C2=O)c1,-2.41%
9,CC12CCC(=O)N1C(C(=O)NCCN1C(=O)S/C(=C\c3ccccc3F)C1=O)CS2 (stereo not given),21.5%
10,CC(Sc1nc2cc(Cl)ccc2s1)C(=O)Nc1ccc2c(c1)OCO2 (stereo not given),5.49%
11,CCN(CC)c1ccc(/C=N/NC(=O)CNC(=O)c2cccnc2)cc1,33.1% (active)
12,COc1ccc(O)c(/C=N/N=C/c2cccc([N+](=O)[O-])c2)c1,-12.3%
13,CCn1cc(/C=C(\NC(=O)c2cc(OC)c(OC)c(OC)c2)C(=O)N2CCN(C)CC2)c2ccccc21,27.5%
14,Cc1ccc(S(=O)(=O)NCc2cn3ccsc3n2)c(C)c1,7.83%
15,Cc1ccc(NC(=O)CS(=O)CC(=O)N(c2ccccc2)C(C)C(=O)NC2CCCC2)cc1 (stereo not given),7.17%
16,O=C(Nc1ccc(F)c([N+](=O)[O-])c1)C1CCCO1 (stereo not given),7.32%
17,NC(=O)CN1CCCC1c1ccc2c(c1)OCCO2 (stereo not given),-7.41%
18,O=C(NCCCO)/C(=C\C=C\c1ccccc1)NC(=O)c1ccccc1Cl,34.7% (active)
19,COc1ccccc1/C=C/C1=NC(=C\N(C)C)/C(=O)O1,32.5% (active)
20,Cc1ccc(CNC(=O)CCNC(=O)Cn2ccc3ccccc3c2=O)cc1,7.19%
21,O=C(COC(=O)c1ccc(N2CCCC2=O)cc1)c1ccc(OC(F)F)cc1,2.55%
22,COc1ccc(CNC(=O)c2ccc(Br)s2)cc1OC,-1.03%
23,CCC(C)[C@H](NC(=O)N1c2ccccc2NC(=O)[C@@H]1C(C)C)C(=O)N[C@@H](Cc1ccccc1)C(=O)O (stereo not given in full),10.8%
24,CCOc1ccccc1-c1cc(C(=O)N/N=C(\C)c2cccnc2)c2ccccc2n1,19.2%

row,SMILES,inhibition
1,Cc1c(NC(=O)C(C)OC(=O)c2c3c(nc4ccccc24)CCC(C)C3)c(=O)n(-c2ccccc2)n1C (stereo not given),3.38%
2,Cc1ccc(C)c(NC(=O)NNC(=O)c2ccc3ccccc3c2O)c1,12.5%
3,COc1ccc(CN2C(=O)C(C)S/C2=N/N=C/c2ccco2)cc1 (stereo not given),28.3%
4,CCc1nnc(NC(=O)c2cc(S(=O)(=O)N3CCN(CC)CC3)ccc2Cl)s1,7.27%
5,COCCNC(=S)N/N=C/c1c(C)[nH]c2ccccc12,31% (active)
6,COc1cc(/C=N/NC(=O)c2cc(-c3ccccc3C)nc3ccccc23)cc(OC)c1O,76.5% (active)
7,CCOc1cc(/C=N/NC(=O)CN2CCCCC2)ccc1O,21.8%
8,CC1(C)CC(=O)C2=C(C1)N=C1SCCC(=O)N1C2c1ccc(C(F)(F)F)cc1 (stereo not given),31% (active)
9,CCCc1ccc(C(O)c2ncc(-c3cccc(OC)c3)[nH]2)cc1 (stereo not given),-5.36%
10,O=C(Nc1ccc(OC(F)(F)F)cc1)c1ccc2c(c1)no[n+]2[O-],4.41%
11,CNC(=S)N/N=C/c1ccc(OCc2ccccc2)c(Br)c1,3.82%
12,CC(=O)C1=C(C)NC2=C(C(=O)CC(C)(C)C2)C1C (stereo not given),0.31%
13,C=CCn1c(=NC(=O)c2ccc(S(=O)(=O)N3CCCC3)cc2)sc2cc(NC(C)=O)ccc21,28.4%
14,Cc1ccc(-c2csc(C(C#N)=C(O)CN3CCN(C(=O)c4ccco4)CC3)n2)cc1,21.6%
15,COc1cccc(/C=C/C(=O)Nc2ccc3c(c2)OCCO3)c1,9.4%
16,Cc1c(/C=N/N2C(=O)C3C4C=CC(C4)C3C2=O)c2ccccc2n1C (stereo not given),21.5%
17,Cn1c(-c2ccc(C(=O)c3ccccc3)s2)nc2ccccc21,38.1% (active)
18,CC(=O)N1C(=O)C2(Nc3ccccc3N2)c2ccccc21,34.1% (active)
19,CC(C)Nc1ccc(-n2nc3ccccc3[n+]2[O-])cc1,21.6%
20,CCSC(C)CC1C/C(=N/O)c2c(C)noc2C1 (stereo not given),-6.62%
21,COCCN1C(=O)C(=O)/C(=C(/O)c2ccc(S(=O)(=O)N3CCOCC3)cc2)C1c1ccc(OC)c(OC)c1 (stereo not given),9.09%
22,COc1ccc(CCNC(=O)COC(=O)c2ccc[nH]c2=O)cc1,7.19%
23,O=C(C1CCCO1)N1CCC(c2nc3ccccc3[nH]2)CC1 (stereo not given),-7.92%
